Data: PubChem BioAssay (NCI)
This is part of a sample that, as a whole, favours compounds with a hit. Of some 83,000 tested, about 20% had one in any assay.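 Cell lines were cultured in 96-well plates, exposed to a single compound concentration, and assessed for percent growth 48 hours later.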 Unmarked numbers belong to inactive results. Calls of active or inactive are those of the source. How the source made its calls: active means growth percent below 10; inactive means the rest.

Test system: NCI-H522 lung
Assay: NCI-60 one-dose screen, 48 h (100 = growth as untreated, 0 = no growth, -100 = all killed)
Conditions: 10 µM unless noted

Compound | growth
CN(C)CCCNC(=O)c1cc(NC(=O)c2cc(NC(=O)c3ccc(/C=C/c4ccccc4)cc3)cn2C)cn1C | -16.4% (active)
O=C(NNc1ccccc1)n1c(=O)c2ccccc2c(=O)n1-c1ccccc1 | 86.4%
C(=C\c1cc(/C=C/c2ccccc2)c2ccccc2n1)/c1ccccc1 | 93.4%
COc1cc2c(c(OC)c1OC)C(=O)CC(c1cccc(NC(=O)c3cc([N+](=O)[O-])ccc3Cl)c1)O2 (centres undefined) | -27.1% (active)
O=c1c2ccccc2nc(-c2ccccc2)n1/N=C/c1ccc2ccccc2c1 | 63.1%
CC(/C=C1\SC(=S)N(CCCC(=O)NC(CC(C)C)C(=O)O)C1=O)=C\c1ccccc1 (centres undefined) | 84.2%
CCOc1ccc(C(=O)NC(=S)Nc2ccc(S(N)(=O)=O)cc2)cc1 | 77.5% [100 µM]
O=C(CCN1C(=O)/C(=C/c2ccc(F)cc2)SC1=S)N1CCOCC1 | -79% (active)
CC1(C)CC[C@]2(C(=O)Nc3ccc(F)cc3)CC[C@]3(C)C(=CCC4[C@@]5(C)C[C@@H](O)[C@H](O)[C@@](C)(CO)C5CC[C@]43C)C2C1 (some centres undefined) | 32.8%
NS(=O)(=O)c1ccc(-n2cc(-c3cccc(NC(=O)c4cc(C(F)(F)F)cc(C(F)(F)F)c4)c3)nn2)cc1 | 75.4%
COc1cc(C2CC(c3cc(OC)c(OC)c(OC)c3)=NN2c2ccccc2)ccc1OCc1ccc(C)cc1 (centres undefined) | 82.3%
Cc1ccc2c(N)c(C(=O)Nc3ccc(-c4ccccc4)cc3)sc2n1 | 53.9%
C=C1CCC2C3(C)COC(c4ccccc4F)OC3CCC2(C)C1CC(O)C1=CCOC1=O (centres undefined) | -50.3% (active)
COc1ccc(-c2nnc3ccc(N/N=C/c4ccc(C)cc4)nn23)cc1 | 91%
COc1cc(-c2ccc(/C=N/NC(=O)c3[nH]c4ccc(Br)cc4c3-c3ccccc3)o2)cc(OC)c1OC | 82.8%
COc1ccc2c(c1)c(-c1cc3nc(-c4cn(C)c5ncccc45)cc(N)n3n1)cn2C | -78.4% (active)
O=C(COc1ccc(NC(=O)Nc2ccccc2)cc1)N=Nc1c(O)[nH]c2ccc([N+](=O)[O-])cc12 | -48% (active)
CCCCCCn1c(O)c(N=Nc2nc(-c3cc4ccccc4oc3=O)cs2)c2ccccc21 | -21.8% (active)
COc1ccc(NC(=O)Cn2c3c(sc2=O)[C@H]2[C@@H](O)[C@@H](O)[C@H](O)[C@@H]2CS3)cc1 | 94.2%
CCCCc1c(Nn2cnnn2)no[n+]1[O-] | -21.9% (active)
CN1CCN(/C(=N\c2sc(-c3ccccc3)nc2-c2ccccc2)c2ccccc2)CC1 | 87.3%
C=C1CC[C@@H]2[C@]3(C)COC(c4cn[nH]c4-c4ccccc4)O[C@@H]3CC[C@@]2(C)[C@@H]1C/C=C1/C(=O)OCC1O (some centres undefined) | 1.15% (active)
CN(C)c1ccnc(NCCCSC(c2ccccc2)(c2ccccc2)c2ccccc2)c1 | 41.1%
CC12CC[C@@H]3[C@]4(C)COC(c5cn[nH]c5-c5cccc(Br)c5)O[C@@H]4CC[C@@]3(C)[C@@H]1CC(C1=CCOC1=O)O2 (some centres undefined) | 24.9%
Brc1ccc(-c2n(Cc3ccc4ccccc4c3)c(-c3ccccc3)c(-c3ccccc3)[n+]2Cc2ccc3ccccc3c2)cc1 | -90.9% (active)
O=C(NN1C(=O)/C(=C/C=C/c2ccc([N+](=O)[O-])o2)SC1=S)c1ccc(Cl)cc1 | -88.8% (active)

Test system: A549/ATCC NSCLC
Assay: as above
Conditions: 10 µM unless noted

Compound | growth
COc1cc2oc(-c3cccc(C(=O)Nc4cccc([N+](=O)[O-])c4)c3)cc(=O)c2c(OC)c1OC | 23%
COc1cc2c(c(OC)c1OC)C(=O)CC(c1cccc(NC(=O)c3cc(N)ccc3Cl)c1)O2 (centres undefined) | 71.5%
CCOC(=O)/C=C/c1cccc2c1C(=O)NC(C)(c1cc3cc(Cl)ccc3oc1=O)N2 (centres undefined) | 47.2%
CC(C)c1ccc2c(N)c(C(=O)Nc3cccc(C(F)(F)F)c3)sc2n1 | 78.8%
O=C(C1=CNC(=S)NC1c1ccc(O)cc1)c1cc2ccccc2oc1=O (centres undefined) | 101%
COc1cc(-c2cc(-c3cccc(OCC(=O)O)c3)[nH]c(=O)c2C#N)cc(OC)c1OC | 100%
COc1cccc(-c2nc(Nc3ccc(S(N)(=O)=O)cc3)c3ccccc3n2)c1 | 27.7%
N#Cc1c(-c2ccc(Cl)cc2)nc2n[nH]c(-c3ccc(Cl)cc3)c2c1-c1ccc(C(F)(F)F)cc1 | 6.82% (active)
CC12CC[C@@H]3[C@]4(C)COC(c5cn[nH]c5-c5ccc(Br)cc5)O[C@@H]4CC[C@@]3(C)[C@@H]1CC(C1=CCOC1=O)O2 (some centres undefined) | 35.5%
CC1=C(C(=O)OCc2ccccc2)C(c2c(O)cc(O)cc2O)n2c(nc3ccccc32)N1 (centres undefined) | 56.7%
COc1ccc2[nH]c(O)c(N=NC(=O)Cn3c(-c4ccccc4)nc4cc(C)ccc43)c2c1 | 15.3%
C=C1CC[C@@H]2[C@]3(C)COC(c4cn(-c5ccccc5)nc4-c4ccccc4)O[C@@H]3CC[C@@]2(C)[C@@H]1C/C=C1/C(=O)OC[C@H]1O (some centres undefined) | -22.2% (active)
CN(C)CCCNC(=O)c1cc(NC(=O)c2cc(NC(=O)c3ccc(/C=C/c4ccccc4)cc3)cn2C)cn1C | 35.7%
O=C(NNc1ccccc1)n1c(=O)c2ccccc2c(=O)n1-c1ccccc1 | 83.1%
C(=C\c1cc(/C=C/c2ccccc2)c2ccccc2n1)/c1ccccc1 | 101%
COc1cc2c(c(OC)c1OC)C(=O)CC(c1cccc(NC(=O)c3cc([N+](=O)[O-])ccc3Cl)c1)O2 (centres undefined) | 35.6%
O=c1c2ccccc2nc(-c2ccccc2)n1/N=C/c1ccc2ccccc2c1 | 41.8%
CC(/C=C1\SC(=S)N(CCCC(=O)NC(CC(C)C)C(=O)O)C1=O)=C\c1ccccc1 (centres undefined) | 89.8%
CCOc1ccc(C(=O)NC(=S)Nc2ccc(S(N)(=O)=O)cc2)cc1 | 101% [100 µM]

Compound | growth
O=C(CCN1C(=O)/C(=C/c2ccc(F)cc2)SC1=S)N1CCOCC1 | 81.5%
CC1(C)CC[C@]2(C(=O)Nc3ccc(F)cc3)CC[C@]3(C)C(=CCC4[C@@]5(C)C[C@@H](O)[C@H](O)[C@@](C)(CO)C5CC[C@]43C)C2C1 (some centres undefined) | 28.5%
NS(=O)(=O)c1ccc(-n2cc(-c3cccc(NC(=O)c4cc(C(F)(F)F)cc(C(F)(F)F)c4)c3)nn2)cc1 | 56.7%
COc1cc(C2CC(c3cc(OC)c(OC)c(OC)c3)=NN2c2ccccc2)ccc1OCc1ccc(C)cc1 (centres undefined) | 102%
Cc1ccc2c(N)c(C(=O)Nc3ccc(-c4ccccc4)cc3)sc2n1 | 81.5%
C=C1CCC2C3(C)COC(c4ccccc4F)OC3CCC2(C)C1CC(O)C1=CCOC1=O (centres undefined) | 67.7%
COc1ccc(-c2nnc3ccc(N/N=C/c4ccc(C)cc4)nn23)cc1 | 33.4%
COc1cc(-c2ccc(/C=N/NC(=O)c3[nH]c4ccc(Br)cc4c3-c3ccccc3)o2)cc(OC)c1OC | 71.6%
COc1ccc2c(c1)c(-c1cc3nc(-c4cn(C)c5ncccc45)cc(N)n3n1)cn2C | -30.6% (active)
O=C(COc1ccc(NC(=O)Nc2ccccc2)cc1)N=Nc1c(O)[nH]c2ccc([N+](=O)[O-])cc12 | 101%
CCCCCCn1c(O)c(N=Nc2nc(-c3cc4ccccc4oc3=O)cs2)c2ccccc21 | -16.6% (active)
COc1ccc(NC(=O)Cn2c3c(sc2=O)[C@H]2[C@@H](O)[C@@H](O)[C@H](O)[C@@H]2CS3)cc1 | 100%
CCCCc1c(Nn2cnnn2)no[n+]1[O-] | 66.4%
CN1CCN(/C(=N\c2sc(-c3ccccc3)nc2-c2ccccc2)c2ccccc2)CC1 | 76.9%
C=C1CC[C@@H]2[C@]3(C)COC(c4cn[nH]c4-c4ccccc4)O[C@@H]3CC[C@@]2(C)[C@@H]1C/C=C1/C(=O)OCC1O (some centres undefined) | 56.1%
CN(C)c1ccnc(NCCCSC(c2ccccc2)(c2ccccc2)c2ccccc2)c1 | 48.4%
CC12CC[C@@H]3[C@]4(C)COC(c5cn[nH]c5-c5cccc(Br)c5)O[C@@H]4CC[C@@]3(C)[C@@H]1CC(C1=CCOC1=O)O2 (some centres undefined) | 25%
Brc1ccc(-c2n(Cc3ccc4ccccc4c3)c(-c3ccccc3)c(-c3ccccc3)[n+]2Cc2ccc3ccccc3c2)cc1 | -88.8% (active)
O=C(NN1C(=O)/C(=C/C=C/c2ccc([N+](=O)[O-])o2)SC1=S)c1ccc(Cl)cc1 | -86.7% (active)
